Screening data deposited in PubChem BioAssay by National Center for Advancing Translational Sciences (NCATS).
An excerpt weighted towards active compounds, which were near 4.2% of everything screened.
ALOX12 inh: inhibitors of human 12S-lipoxygenase ALOX12. AID 1671190. actives 1.1% (n = 580,000). P18054. purified 12hLO, xylenol orange hydroperoxide absorbance. Potency, µM (top dose mostly 108 µM), for inactives: at the highest dose activity change, negative = inhibition, actives largely listed as inhibitors
Target sequence (P18054 whole entry, looked up): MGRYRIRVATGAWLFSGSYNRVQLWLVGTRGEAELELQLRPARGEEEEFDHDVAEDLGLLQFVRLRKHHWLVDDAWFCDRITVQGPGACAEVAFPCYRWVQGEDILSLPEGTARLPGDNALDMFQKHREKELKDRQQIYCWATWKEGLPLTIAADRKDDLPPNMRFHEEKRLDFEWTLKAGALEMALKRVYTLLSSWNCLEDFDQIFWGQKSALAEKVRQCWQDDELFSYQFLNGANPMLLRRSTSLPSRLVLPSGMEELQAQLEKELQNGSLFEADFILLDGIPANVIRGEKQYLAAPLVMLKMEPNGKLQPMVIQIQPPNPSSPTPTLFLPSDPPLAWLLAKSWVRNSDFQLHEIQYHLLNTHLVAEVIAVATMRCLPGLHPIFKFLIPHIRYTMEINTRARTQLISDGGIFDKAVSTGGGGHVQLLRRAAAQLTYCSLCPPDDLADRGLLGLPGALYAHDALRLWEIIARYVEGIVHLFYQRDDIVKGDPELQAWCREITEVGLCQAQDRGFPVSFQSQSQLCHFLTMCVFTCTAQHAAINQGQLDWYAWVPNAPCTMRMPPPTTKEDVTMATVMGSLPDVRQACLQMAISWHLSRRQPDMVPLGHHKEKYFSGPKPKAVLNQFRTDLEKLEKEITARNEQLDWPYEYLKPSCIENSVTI
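Purified human 12hLO (150 nM final) in 25 mM Hepes, 0.01% Triton X-100, pH 7.0 was preincubated 15 min at room temperature with compound. Then 40 uM arachidonic acid was added, 30 min. Hydroperoxide was read by Fe-XO absorbance ratio 573/405 nm.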
VDR inhibitor: blocks the human vitamin D receptor; VDR-SRC2-3 peptide fluorescence polarization, 2 h; Potency, µM, for inactives: max response, negative = inhibition, hits mostly inhibitors; actives 0.93% (n = 400,000)
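The screen uses fluorescence polarization to detect compounds that interfere with recruitment of the SRC2-3 coactivator peptide to VDR; plates are read after 2 h at room temperature.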
PLK1 PBD block: PLK1 (human) polo-box domain binding inhibition | actives 2.8% (n = 360,000) | AID 720504 | Plk1 PBD binding of FITC phosphopeptide, fluorescence polarization | Potency, µM, inactives show max response, negative = inhibition, actives largely listed as inhibitors; further: series mostly up to about 57 µM; nearly all actives have a fitted effect of over 65% in size
Sfp PPTase inh: Sfp phosphopantetheinyl transferase inhibition; Q9F4F7; Biochemical Sfp PPTase activity, qHTS; Potency, µM, without a hit: largest response in the series, negative = inhibition, hits mostly inhibitors; actives 3.5% (n = 310,000);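 further: the enzyme is Sfp with the accession as filed and its product quenches rhodamine fluorescence; 0% = enzyme reaction without inhibitor and -100% = no enzyme wells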
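After 15 min at room temperature with compound, 15 nM Sfp received 5 uM rhodamine-CoA plus 12.5 uM BHQ-2-ybbR (50 mM Hepes pH 7.6, 10 mM MgCl2). Rate came from the fluorescence difference over 30 min, ex 525/em 598 nm.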
Starred values were filed as active, the others as inactive; ? = inconclusive; . = not tested or not shown; ! = not confirmed by another sample; [ ] = another dose, or the depositor's remark. The call rests on the fitted dose curve; in most records, active means well fitted curve in the direction sought with a large enough effect; inconclusive means small, poorly fitted or top-dose-only effect, or another doubt; inactive means no such curve, though single readings can be large; an effect the other way counts as inactive or inconclusive. Unless noted, on the % scale 0 is the no-effect control and ±100 the full control effect; potency means the concentration at half of the fitted maximal effect.

SMILES	ALOX12 inh	VDR inhibitor	PLK1 PBD block	Sfp PPTase inh
CCCCCCCCCC[n+]1cccc([C@@H]2CCCN2C)c1	.	-22%	.	56µM*
CN(N=O)c1cc(O)ccc1O	?	45µM*	.	.
CCCCC/C=C\C/C=C\C/C=C\C/C=C\CCCC(=O)NCCc1ccc(O)c(O)c1	.	40µM*!	.	45µM*!
CN1CCCC12Cc1ccccc1CN(C(=O)Cc1cccc(Cl)c1)C2 (configuration not stated)	8%[6.33 µM]	.	.	.
CCCCN1C(=O)/C(=C/c2ccc(N3CCCCCC3)cc2)C(=O)NC1=S	.	.	.	-19%
CCOc1ccccc1-n1c(O)c(C=Nc2c(C)n(C)n(-c3ccccc3)c2=O)c(=O)[nH]c1=O	-18%	-3%	-13%	-6%
CN1CCC(N(C)c2ccc(C(N)=O)cc2[N+](=O)[O-])CC1	-13%	28%	-2%	-2%
CN(C)c1ccc(C=C2C(=O)NC(=S)NC2=O)cc1	?	?	2.7µM*	.
O=c1oc2ccccc2c(O)c1C(c1ccc([N+](=O)[O-])cc1)c1c(O)c2ccccc2oc1=O	7.9µM*	?	?	-91%
COCCNC(=O)c1c(NC(=O)c2ccc(Br)o2)n(Cc2ccccc2)c2nc3ccccc3nc12	1%	?	-10%	28µM*
Cc1ccc(/C=C2\C(=O)NC(=O)N(CCc3ccc(F)cc3)C2=O)s1	?	?	0.27µM*	-11%
CN(C(=O)Cc1ccc(Cl)c(Cl)c1)C(CN1CCCC1)c1cccc(N=C=S)c1 (configuration not stated)	?	-5%	.	45µM*
O=C1NC(=O)N(Cc2ccc(F)cc2)C(=O)/C1=C\c1ccoc1	?	-1%	2.7µM*	-28%
CCOP(=S)(OCC)Oc1ncn(-c2ccccc2)n1	.	14µM*	.	?
COc1ccccc1N1C(=O)NC(=O)/C(=C/c2ccc3c(c2)Cc2ccccc2-3)C1=O	?	?	5.3µM*	50µM*
FC(F)(F)c1ccc(NC2=NCCCS2)cc1	.	17%	-5%	15%
COc1ccc([C@@H]2CN(C(=O)Cc3nonc3C)[C@@H]3C4CCN(CC4)[C@@H]32)cc1	2%	.	.	.
CC1CC2OC2/C=C\C=C/C(=O)Cc2c(Cl)c(O)cc(O)c2C(=O)O1 (configuration not stated)	.	45µM*	.	-8%
O=C(N=Nc1c(O)[nH]c(=O)[nH]c1=O)C1COc2cc3ccccc3cc2O1 (configuration not stated)	-19%	?	?	56µM*
CSc1ccc(C(=O)C2CCCN(Cc3cc4ccccc4[nH]3)C2)cc1 (configuration not stated)	-24%	89µM*	30µM*	-12%
CN1C(=O)N(C)C(=O)C2(Cc3c(ccc4ccccc34)N(C)C2)C1=O	0%	0%	8.4µM*	-25%
[Hg+][c]1ccccc1	.	13µM*	.	0.22µM*
COCCN1C(=O)NC(=O)/C(=C\c2ccc(Br)cc2)C1=O	-14%	?	5.3µM*	50µM*
O=C1OCC2(CCN(Cc3ccccn3)C2)N1c1ccncc1 (configuration not stated)	65%[176 µM]	.	.	.
Cc1cc(/C=C2\C(=O)NC(=O)N(Cc3ccco3)C2=O)c(C)n1-c1ccc(O)cc1	35µM*	30%	-29%	?
SMILES	ALOX12 inh	VDR inhibitor	PLK1 PBD block	Sfp PPTase inh
C/C(=C\c1ccc2c(c1)OCO2)[N+](=O)[O-]	14µM*	.	.	.
Cc1ccc(-n2c(C)cc(/C=C3/C(=O)NC(=O)N(Cc4ccco4)C3=O)c2C)cc1	?	-2%	?	?
CCCCCn1c(Sc2ccccc2)nc2c1c(=O)[nH]c(=O)n2C	31%[57.4 µM]	?	30µM*	-5%
COC(=O)C(C#N)C(c1cccnc1)c1c(C)[nH][nH]c1=O (configuration not stated)	-8%	-2%	?	?
Cc1cccc(C(=O)NC(Oc2ccccc2)C(Cl)(Cl)Cl)c1 (configuration not stated)	-22%	?	15µM*	16%
O=C(Nc1ccc2n(c1=O)C[C@H]1C[C@@H]2CN(C(=O)c2ccccn2)C1)C1CCCCC1	9%[176 µM]	.	.	.
S=c1[nH]nc(-c2ccn[nH]2)n1-c1ccccc1Cl	?	2%	?	56µM*
COc1ccc(OC)c(C2C(C#N)=C(N)Oc3c2c(C)nn3-c2ccc(C)cc2)c1 (configuration not stated)	0%	-17%	30µM*	17%
C=CC[N+]1(C)CCC23c4c5ccc(O)c4O[C@H]2C(=O)CC[C@@]3(O)C1C5 (some centres not stated)	.	4%	.	56µM*
Cc1cccc(N2C(=O)/C(=C/c3ccc(CN(CCC#N)S(C)(=O)=O)o3)C(=O)NC2=S)c1	13µM*	?	7.5µM*	13µM*
C[C@]12CCC3C(CC[C@]4(O)CC(O)CC[C@@]34C=O)[C@]1(O)CCC2C1=CC(=O)OC1 (some centres not stated)	.	8%	.	19%
COCOC1CCC2C3CCC4=CC(=O)CCC4=C3C=CC12C (configuration not stated)	25µM*	-1%	?	.
Cc1cc(N2CCOCC2)ccc1/C=C1\C(=O)NC(=O)N(c2ccccc2)C1=O	-29%	?	12µM*	35µM*
O=C(Cn1cc(C=C2C(=O)NC(=O)NC2=O)c2ccccc21)NCC1CCCO1 (configuration not stated)	13µM*	-7%	?	8%
COc1ccc(CC(=O)N2C[C@@H](CO)[C@H](N(C)C)C2)cc1Cl	11%	.	.	.
CCOC(=O)N(C)C(=O)CSP(=S)(OCC)OCC	.	50µM*	.	?
COc1ccc(C(=O)CN2CCOCC2)cc1F	?	-12%	-10%	9%
N#Cc1c(/N=C/c2c(O)n(Cc3ccco3)c(=O)[nH]c2=O)sc2c1CCCC2	-26%	79µM*	24µM*	79µM*
c1ccc(Nc2ccc(Nc3ccccc3)cc2)cc1	14µM*	-17%	-16%	.
C[N+]12CCC(CC1)C(C(O)(c1ccccc1)c1cccs1)C2 (configuration not stated)	45µM*	8%	1%	-3%
CCCCn1c(=O)c(C(=O)Nc2nnc(C(C)C)s2)c(O)c2ccccc21	.	.	.	16%
c1cncc(C2CCCCN2Cc2cc3n(n2)CCNC3)c1 (configuration not stated)	-7%	.	.	.
Cn1cccc1/C=C1\C(=O)NC(=O)N(Cc2ccco2)C1=O	?	-29%	24µM*	-20%
CN1CC[C@@]2(CCCN(C(=O)c3csnn3)C2)C1	?	45µM*	.	-16%
CCOP(=O)(OCC)C1(O)C(=O)Nc2ccc(Br)cc21 (configuration not stated)	-14%	-3%	-25%	25%
Oc1ccc(O)c2c1C1(Cl)C(Cl)=C(Cl)C2(Cl)C1(Cl)Cl	?	11%	-5%	.
Cc1cc(C)cc(NC(=O)CN2C(=O)CN=C(c3ccccc3)c3cc(Cl)ccc32)c1	-12%	10%	.	.
CCCNC(=O)N1[C@H]2CC[C@@H]1C(C(=O)OC)=C(c1ccc(S(C)(=O)=O)cc1)C2	25%	-25%	-2%	.
